# Data as given in paper PMC4336329 (PLoS ONE, 2015).
# The whole screen tested about 310,000 compounds, of which about 14,000 (4.5%) showed an effect of 50% or more. The effect is printed as a negative number. Only a selection was taken, and strong results are over-represented in it overall.
# Biological target: human ether-à-go-go-related gene (hERG) potassium channel (human, UniProt Q12809)
# Experiment: primary screen, population patch clamp on CHO cells stably expressing hERG; higher = less effect of the substance
# 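Note: peak tail current of the secondary pulse compared with the same well before compound.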
# Chain of human ether-à-go-go-related gene (hERG) potassium channel (Q12809 whole entry, looked up): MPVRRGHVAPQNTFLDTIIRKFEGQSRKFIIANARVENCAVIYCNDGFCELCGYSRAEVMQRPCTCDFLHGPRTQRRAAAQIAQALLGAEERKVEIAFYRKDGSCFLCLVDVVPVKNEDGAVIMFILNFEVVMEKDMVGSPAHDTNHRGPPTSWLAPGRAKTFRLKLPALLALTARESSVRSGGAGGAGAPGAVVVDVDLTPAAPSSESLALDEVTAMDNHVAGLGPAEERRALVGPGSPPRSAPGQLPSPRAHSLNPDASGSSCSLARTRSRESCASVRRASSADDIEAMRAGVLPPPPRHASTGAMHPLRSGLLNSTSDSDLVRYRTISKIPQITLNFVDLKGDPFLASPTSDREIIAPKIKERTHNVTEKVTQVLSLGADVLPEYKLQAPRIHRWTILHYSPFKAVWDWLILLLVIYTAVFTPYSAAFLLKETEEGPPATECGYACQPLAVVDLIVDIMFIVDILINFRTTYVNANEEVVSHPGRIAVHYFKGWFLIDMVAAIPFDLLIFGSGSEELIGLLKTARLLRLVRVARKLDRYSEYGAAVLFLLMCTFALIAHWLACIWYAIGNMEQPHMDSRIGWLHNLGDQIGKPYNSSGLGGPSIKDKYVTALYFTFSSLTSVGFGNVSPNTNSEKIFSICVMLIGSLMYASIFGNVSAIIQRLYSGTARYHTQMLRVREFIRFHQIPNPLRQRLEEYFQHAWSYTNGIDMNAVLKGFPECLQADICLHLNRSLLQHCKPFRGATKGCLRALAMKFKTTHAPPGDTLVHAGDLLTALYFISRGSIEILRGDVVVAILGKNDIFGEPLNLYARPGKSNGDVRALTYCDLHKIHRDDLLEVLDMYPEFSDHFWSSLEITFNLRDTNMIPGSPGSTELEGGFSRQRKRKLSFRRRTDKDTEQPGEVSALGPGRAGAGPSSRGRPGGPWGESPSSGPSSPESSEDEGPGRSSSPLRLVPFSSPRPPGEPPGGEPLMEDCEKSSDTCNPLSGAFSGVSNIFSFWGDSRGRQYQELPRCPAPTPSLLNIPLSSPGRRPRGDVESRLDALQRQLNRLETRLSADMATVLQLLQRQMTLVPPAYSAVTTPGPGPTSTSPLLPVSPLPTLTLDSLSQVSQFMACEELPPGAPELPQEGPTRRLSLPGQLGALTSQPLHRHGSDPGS
row,SMILES,"hERG current change (%, negative = inhibition) at 10uM"
1,CC1CN(c2ncnc3c2cnn3-c2ccc(Cl)cc2)CC(C)O1 (stereo not drawn),0.749%
2,CC(C)(C)c1nn(-c2ccccc2)c2[nH]c(=O)c(CNCc3ccc4c(c3)OCO4)cc12,-17.9%
3,Cc1nc2ccccn2c1C(=O)N/N=C/c1ccc([N+](=O)[O-])o1,-64.1%
4,CC(C)C[C@@H](CO)N1CCN(C)CCC1=O,-4.26%
5,Cc1ccc(C(=O)Nc2ccccc2N2CCN(C(=O)C(C)C)CC2)cc1,-19.1%
6,COc1ccc2nc(C)cc(N3CCN(c4ccccc4)CC3)c2c1,-66.7%
7,COc1ccc(C(=O)Nc2ccccc2)cc1NC(=O)c1cccs1,-74%
8,COc1ccc(NC(=O)C2CCN(C(=O)[C@@H]3Cc4ccccc4CN3C(=O)OC(C)(C)C)CC2)cc1,2.02%
9,CCN1CCN(CCOCCOc2ccccc2)CC1.O=C(O)C(=O)O,10.8%
10,COc1ccc(N2CCN(CCNC(=O)CCNS(=O)(=O)c3cccs3)CC2)cc1,-24.7%
11,COCCN(CCOC)c1ncc(Cl)c(C(=O)c2c(C)cc3ccccn23)n1,-4.6%
12,O=C(C1CCN(S(=O)(=O)c2ccc(Br)s2)CC1)N1CCc2ccccc21,-46.8%
13,CCOC(=O)c1ccc(NC(=S)NCCCN2CCN(C3CCCCC3)CC2)cc1,-53.7%
14,COC(=O)NNC(=O)C1CCC(C)CC1 (stereo not drawn),-27.2%
15,O=C(NCC(=O)N1CCN(S(=O)(=O)/C=C/c2ccccc2)CC1)c1ccc(Cl)cc1,-23.1%
16,CCc1cc(C(=O)Cc2ccc(F)cc2)c(O)cc1O,-12.7%
17,Cc1cccc(OCC(=O)N(Cc2ccccc2)c2c(N)n(Cc3ccccc3)c(=O)[nH]c2=O)c1,-11.2%
18,CCn1c(N2CCN(C(=O)c3ccco3)CC2)nc2ccccc21,-50.7%
19,O=C(O)c1ccc(Cn2cc(Cl)cn2)cc1,18.7%
20,COc1ccc(C(=O)OCn2nnc3ccccc3c2=O)cc1[N+](=O)[O-],13.6%
21,O=C(NCC(c1ccco1)N1CCc2ccccc2C1)c1ccc(Br)cc1 (stereo not drawn),-12.6%
22,CCc1cc2c(NCCN3CCCCC3)ncnc2s1.Cl,-71.9%
23,CCOC(=O)C1CCN(C(=O)COc2cc(C)c(Br)cc2C)CC1,-54.7%

row,SMILES,"hERG current change (%, negative = inhibition) at 10uM"
1,Cc1ccc(CNC(=O)c2ccccc2NC(=O)CN2CC(C)OC(C)C2)cc1 (stereo not drawn),-13.2%
2,O=C(CF)NC(Nc1cccc2cccnc12)C(Cl)(Cl)Cl (stereo not drawn),-5.95%
3,CC(=O)O.CC1(C)CC(=O)C2=C(C1)NC1=C(C(=O)c3ccccc31)C2c1cc([N+](=O)[O-])ccc1O (stereo not drawn),-37.1%
4,CCC(C)(C)C1CCC2(CC1)NC(=O)N(CC(=O)NCCc1c[nH]c3ccccc13)C2=O (stereo not drawn),-20.3%
5,CC(C)COc1ccc(C(=O)OCCN2CCOCC2)c(O)c1.Cl,-25.2%
6,O=C(Nc1nnc(CSCc2ccccc2F)s1)c1cccc([N+](=O)[O-])c1,-0.45%
7,CC1CCCN(CCCOc2ccc(Br)cc2Cl)C1.O=C(O)C(=O)O (stereo not drawn),-78.4%
8,Cc1cc(Cl)c(S(=O)(=O)N(C)C)cc1OCC(N)=O,10.5%
9,CC1CCCCN1CCCn1c(=S)[nH]c2ccccc2c1=O (stereo not drawn),-46.4%
10,CSCC(=O)N1CCCC(C(=O)c2cc(F)ccc2F)C1 (stereo not drawn),-1.1%
11,COc1ccc(Oc2ncccc2[N+](=O)[O-])cc1,6.57%
12,O=C(C1CC1)N1CCc2cc(Br)cc(S(=O)(=O)NCc3ccco3)c21,-41%
13,CC(=O)c1ccc(C(=O)N2CCCC(N3CCN(c4ccc(F)cc4)CC3)C2)s1 (stereo not drawn),-63.7%
14,Cc1ccc(N2C(=O)c3ccccc3C2(O)c2ncc[nH]2)cc1 (stereo not drawn),15%
15,CCCN(CCC)S(=O)(=O)c1cc(Br)cc2c1N(C(=O)CC)CC2,-2.75%
16,COc1ccccc1/C=C/CN1CCCC(CO)(Cc2cccc(Cl)c2)C1 (stereo not drawn),-69.6%
17,Cc1ccc(-c2n[nH]c(=O)c3ccccc23)cc1N,5.75%
18,N#CC(C#N)=Cc1cccn1-c1ccc(C(=O)O)cc1,15.5%
19,COc1ccc(NC(=S)NCCc2c[nH]c3ccccc23)cc1,-7.49%
20,CS(=O)(=O)Nc1ccc(C(=O)CC(=O)Nc2ccc([N+](=O)[O-])cc2)cc1,-60.7%
21,Cn1c(SCC(=O)N/N=C/c2cc([N+](=O)[O-])ccc2O)nnc1-c1ccccc1,10.5%
22,Cc1[nH]c2ccccc2c1/C=N/NC(=O)c1ccc(N)cc1,11.2%
23,CN(CC(=O)Nc1ccccc1Cl)C(=O)C1CCN(C(=O)c2ccc(Cl)cc2)CC1,-35.1%

row,SMILES,"hERG current change (%, negative = inhibition) at 10uM"
1,Cc1cc(Br)ccc1OCCCCN1CCCCC1.O=C(O)C(=O)O,-78.9%
2,CC1CCCN(C(=O)Nc2ccc(Br)cc2Cl)C1 (stereo not drawn),-16.4%
3,Cc1nn(CCCC(=O)Nc2ccccn2)c(C)c1[N+](=O)[O-],18.3%
4,O=C1NC(=O)[C@]2(Cc3ccccc3N3CCN(c4ccccc4)CC32)C(=O)N1c1ccccc1 (stereo partly drawn),-7.93%
5,CCCN(Cc1ccco1)S(=O)(=O)c1ccc(OC)c(OC)c1,0.00658%
6,COc1ccccc1CNC(=O)C/C(C)=N/NC(=O)COc1ccc(C)cc1Br,-63.9%
7,c1ccc(Cn2cc(-c3ccccc3)cn2)cc1,-2.61%
8,Nc1c(C=C2C=CC(=O)C=C2)c(=O)nc2sc(CC(=O)N3CCCCC3)nn12,15.6%
9,O=C(CSc1nnnn1-c1cccnc1)NCc1cccs1,9.62%
10,CCCN1Cc2cccc(C(=O)NCc3ccccc3)c2C1=O,-34.9%
11,CCOc1c(N2CCCCC2)c(=O)c1=O,0.507%
12,CNC(=O)CN(C)S(=O)(=O)c1ccc(OC)c(Cl)c1,6.65%
13,CN(C)CCN(C(=O)c1cccs1)c1nc2cc3c(cc2s1)OCCO3.Cl,-23.6%
14,CC1CCN(CCc2nc3cc(NC(=O)COc4ccccc4)ccc3n2C)CC1,-68.4%
15,COC(=O)C1=C(c2c(C)noc2C)C[C@@H]2CC[C@H]1N2C(=O)NCCNC(C)=O,22.2%
16,CC(C)NC(=O)C(=O)NCCN1CCN(S(=O)(=O)c2ccc(Cl)cc2)CC1,-33.3%
17,O=C(Nc1ccnn1C1CCN(Cc2ccccn2)CC1)c1cccc(F)c1,-7.3%
18,CNc1nnc(-c2ccc(N(C)C)cc2)s1,8.65%
19,CCN1CCCc2cc(CN(CCN3CCOCC3)C(=S)Nc3ccc(C)cc3)ccc21,-8.41%
20,CCCOc1ccc(N2CC(C(=O)Nc3ccc(N4CCOCC4)cc3)CC2=O)cc1 (stereo not drawn),36%
21,Fc1cccc(CCNCc2ccccn2)c1,-6.71%
22,COc1ccc([N+](=O)[O-])c(OC)c1C(=O)NC(=O)Nc1nc(C)cc(C)n1,18%
23,CCN(CC)C(=O)CSc1nc2cc3c(cc2c(=O)n1Cc1ccc(OC)cc1)OCO3,12.1%

row,SMILES,"hERG current change (%, negative = inhibition) at 10uM"
1,Cc1cccc(NC(=O)CSc2nc(COc3ccccc3)nc3ccccc23)c1C,13.5%
2,COc1ccc(CN(C)CC2CCCN(CCc3ccccc3C)C2)cc1O (stereo not drawn),-53.8%
3,COc1ccccc1N1CCN(C2CC(=O)N(c3cccc(Br)c3)C2=O)CC1 (stereo not drawn),-53.7%
4,Cc1ccc2c(c1)nnn2C1CCN(CC(=O)Nc2ccccc2N2CCOCC2)CC1,-69.8%
5,COC(=O)c1c(C(=O)OC)c(-c2ccc(OC)cc2)n2c1CS(=O)C2 (stereo not drawn),10.1%
6,O=C(COc1ccccc1-c1ccccc1)NCc1ccco1,-28%
7,COc1ccc(CNS(=O)(=O)c2c(C)[nH]c(C)c2C(=O)N2CCCC2)cc1,17.6%
8,Cc1cc(C(=O)N2CCCC(C(=O)c3cc(F)ccc3F)C2)c(C)o1 (stereo not drawn),-4.31%
9,Cc1cccc(N=CC=C2OC(C)(C)C(C)(C)O2)c1,3.43%
10,COc1ccc(Br)c(C(=O)N2CCN(S(=O)(=O)c3cccs3)CC2)c1,-9.75%
11,C=CCN1C(=O)c2ccc(C(=O)N3CCN(S(=O)(=O)c4cccc(Cl)c4)CC3)cc2C1=O,-14.8%
12,COCCSc1nc2c(c(=O)[nH]c(=O)n2C)n1Cc1cccc(C)c1,-45.6%
13,Cc1cc(C(=O)N2CCOCC2)ccc1[N+](=O)[O-],9.19%
14,CC(C)(C)c1ccc(C(=O)N2CCC(C(=O)N3CCCCC3)CC2)cc1,-3.01%
15,O=C(CN1CCN(S(=O)(=O)N2CCCCC2)CC1)Nc1cc(Cl)ccc1Cl,10.7%
16,C/C(=N\NC(=O)c1cc(-c2ccc(O)cc2)nc2ccccc12)c1cccnc1,11.7%
17,Cc1ccc2[nH]c3c(c2c1)SC(C)(C)CC3=O,3.75%
18,Br.N=c1n(CCN2CCOCC2)c2ccccc2n1CC(=O)c1ccc(Cl)c(Cl)c1,-73.2%
19,N#Cc1ccccc1S(=O)(=O)N1CCN(CC(=O)NCC2(N3CCOCC3)CCCCC2)CC1,-27.3%
20,COC(=O)c1sccc1NC(=S)N1CCCC(C)C1 (stereo not drawn),14.6%
21,C=CCC1NS(=O)(=O)OC2CCCC12 (stereo not drawn),10.6%
